Test [1] deals with Albumin (Bos taurus) (UniProt P02769). Briefly: compounds binding labelled BSA control protein – biochemical, small-molecule microarray, Alexa647 label, 635/667 nm fluorescence, artefact control for SMM control protein annotation, profiling panel (AID 1118).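 Also: score merges 667 nm emission intensity and signal-to-noise per printed compound spot.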 To be noted: BSA-A647 binding, fluorescence 635 nm, higher = more signal.
Test [2] in a line: probe aXIP binding to arrayed compounds – biochemical, NeuroSMM set, 635/667 nm fluorescence, primary screen (AID 1119).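 Also: probe is the protein aXip251-270 applied at 1 µg/mL to compound-printed slides; binding of probe to printed compounds measured as 667 nm fluorescence plus signal to noise.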 Particulars: small-molecule microarray, higher = more signal, called active from +8 up or from −8 down.
A short description of test [3]: probe aNOTCH3 binding on compound microarray – biochemical, small-molecule microarray, 635/667 nm fluorescence, primary screen (AID 1120).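 Also: probe is a biotin-tagged antibody raised against NOTCH3 rather than NOTCH3 protein; score merges spot fluorescence near 667 nm with spot signal to noise.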 To be noted: higher = more signal.
Test [4] is described as follows: probe aNOTCH2 binding on compound microarray – biochemical, small-molecule microarray, 635/667 nm fluorescence, primary screen (AID 1121).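 Also: score merges feature fluorescence read at 667 nm with its signal to noise.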 Particulars: higher = more signal.
Test [5] has as its target Carbonic anhydrase 2 (Homo sapiens) (UniProt P00918). Briefly: compounds binding carbonic anhydrase 2 – biochemical, small-molecule microarray, Alexa647-labelled CAII, profiling panel (AID 1122). Particulars: CAII-A647 binding fluorescence, higher = more signal.
The nature of test [6]: COS7 lysate on small-molecule microarray, probe aHis, 635 nm (AID 1123).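 Also: z-score combines 667nm fluorescence intensity with signal-to-noise per printed compound spot.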 Particulars: COS7 cell lysate, fluorescence, higher = more signal.
Test [7] is described as follows: probe aLAP1 signal on lysate-treated microarray – cell lysate, small-molecule microarray, COS7 lysate, primary screen (AID 1124).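 Also: lysate comes from COS7 cells expressing LAP1 and is applied at 0.3 µg/mL; score merges spot fluorescence near 667 nm with signal-to-noise over triplicate slides.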 Particulars: probe aLAP1, fluorescence, higher = more signal.
Test [8] relates to Sam68 (KHDRBS1). Kind of test: compounds binding KHDRBS1 protein – biochemical, small-molecule microarray, 635 nm fluorescence, primary screen (AID 1125).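 Also: score merges 667 nm channel intensity with signal to noise over triplicate slides.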 To be noted: higher = more signal.
The subject of test [9] is Chordin-like protein 2 (CHRDL2). Kind of test: compounds binding chordin-like 2 – biochemical, small-molecule microarray, 635 nm fluorescence, primary screen (AID 1126).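 Also: printed compound slides probed with Chrdl2 protein at 4 µg/mL for 1 h at 4 C; score merges 667 nm emission intensity with signal to noise over three replicate slides.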 To be noted: fluorescence 635 nm, higher = more signal.
Test [10] addresses Concanavalin-A (Canavalia ensiformis) (UniProt P02866). Briefly: compounds binding concanavalin A lectin – biochemical, small-molecule microarray, Alexa647 label, 635 nm, artefact control for SMM control protein annotation, primary screen (AID 1127).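 Also: z combines 667 nm emission intensity with signal-to-noise across three replicate slides.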 To be noted: ConA-A647 binding fluorescence, higher = more signal.
A short description of test [11]: compounds binding Alexa647 anti-His antibody – biochemical, small-molecule microarray, 635 nm fluorescence, artefact control for SMM control protein annotation, primary screen (AID 1128).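 Also: score merges feature fluorescence with signal-to-noise for each printed compound spot.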 To be noted: higher = more signal.
Test [12] has as its system Human papillomavirus type 1a E7 protein (residues 1-88). Kind of test: HPV1a E7 small-molecule binders, primary screen, biochemical, small-molecule microarray, residues 1-88, 635 nm (AID 1129). Particulars: small-molecule microarray binding, fluorescence 635 nm; higher = more signal.
The target in test [13] is Focal adhesion kinase 1 (Homo sapiens) (UniProt Q05397). Briefly: PTK2 protein binding on printed compound slides – biochemical, small-molecule microarray, 635/667 nm fluorescence, BSA, DTT, primary screen (AID 1130).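 Also: composite of spot emission at 667 nm and signal to noise over triplicate slides.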 Particulars: 635 nm fluorescence, higher = more signal.
The subject of test [14] is Fibrinogen (Alexa647-labelled). Kind of test: Alexa647-fibrinogen binding to printed small molecules – biochemical, small-molecule microarray, 635/667 nm fluorescence, artefact control for SMM control-protein annotation, profiling panel (AID 1131).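 Also: z-score merges 667 nm fluorescence with per-spot signal-to-noise over triplicate slides.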 Particulars: fibrinogen-A647 binding fluorescence, higher = more signal.
Test [15] addresses Follistatin (Homo sapiens) (UniProt P19883). Briefly: FST protein binding to printed compounds – biochemical, small-molecule microarray, 635/667 nm fluorescence, primary screen (AID 1132). Particulars: 635 nm fluorescence, higher = more signal.
The target in test [16] is Fibroblast growth factor 2 (Homo sapiens) (UniProt P09038). Kind of test: basic fibroblast growth factor binding to printed compounds – biochemical, small-molecule microarray, 635/667 nm fluorescence, primary screen (AID 1133). To be noted: FGF2, fluorescence 635/667, higher = more signal.
The nature of test [17]: JC-1 mitochondrial potential readout, lung cancer cells – cell-based, A549, JC-1 fluorescence, basal, 24 h, 100 nL, profiling panel (AID 1138).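 Also: A549 lung adenocarcinoma cells under basal conditions with no added stimulus; test concentration not given here.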 Particulars: higher = more signal.
In test [18] the test system is Lefty1. Kind of test: Lefty1 protein binding to printed compounds – biochemical, small-molecule microarray, 635/667 nm fluorescence, primary screen (AID 1139). Particulars: fluorescence 635/667, higher = more signal.
The subject of test [19] is wheat germ agglutinin (Triticum aestivum), Alexa647-labelled. Kind of test: Alexa647-WGA lectin binding to printed small molecules – biochemical, small-molecule microarray, 635/667 nm fluorescence, artefact control for SMM control-protein annotation, profiling panel (AID 1140).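 Also: score merges 667 nm feature emission with signal to noise over triplicate slides.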 To be noted: WGA-A647 binding, 635 nm fluorescence, higher = more signal.
Test [20] deals with Luciferin 4-monooxygenase (Photinus pyralis) (UniProt P08659). Briefly: inhibition of purified Photinus pyralis luciferase – biochemical, luminescence, purified enzyme, 2006 set, primary screen (AID 1141).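 Also: cell-free assay with purified firefly luciferase at 100 ng per well in PBS; test concentration not given here.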 Particulars: purified firefly luciferase, SteadyGlo luminescence, 30 min; higher = more signal, called active from +8 up or from −8 down.

Activity calls are given as the source filed them.

Chain of Focal adhesion kinase 1 (Homo sapiens) (Q05397 whole entry, looked up): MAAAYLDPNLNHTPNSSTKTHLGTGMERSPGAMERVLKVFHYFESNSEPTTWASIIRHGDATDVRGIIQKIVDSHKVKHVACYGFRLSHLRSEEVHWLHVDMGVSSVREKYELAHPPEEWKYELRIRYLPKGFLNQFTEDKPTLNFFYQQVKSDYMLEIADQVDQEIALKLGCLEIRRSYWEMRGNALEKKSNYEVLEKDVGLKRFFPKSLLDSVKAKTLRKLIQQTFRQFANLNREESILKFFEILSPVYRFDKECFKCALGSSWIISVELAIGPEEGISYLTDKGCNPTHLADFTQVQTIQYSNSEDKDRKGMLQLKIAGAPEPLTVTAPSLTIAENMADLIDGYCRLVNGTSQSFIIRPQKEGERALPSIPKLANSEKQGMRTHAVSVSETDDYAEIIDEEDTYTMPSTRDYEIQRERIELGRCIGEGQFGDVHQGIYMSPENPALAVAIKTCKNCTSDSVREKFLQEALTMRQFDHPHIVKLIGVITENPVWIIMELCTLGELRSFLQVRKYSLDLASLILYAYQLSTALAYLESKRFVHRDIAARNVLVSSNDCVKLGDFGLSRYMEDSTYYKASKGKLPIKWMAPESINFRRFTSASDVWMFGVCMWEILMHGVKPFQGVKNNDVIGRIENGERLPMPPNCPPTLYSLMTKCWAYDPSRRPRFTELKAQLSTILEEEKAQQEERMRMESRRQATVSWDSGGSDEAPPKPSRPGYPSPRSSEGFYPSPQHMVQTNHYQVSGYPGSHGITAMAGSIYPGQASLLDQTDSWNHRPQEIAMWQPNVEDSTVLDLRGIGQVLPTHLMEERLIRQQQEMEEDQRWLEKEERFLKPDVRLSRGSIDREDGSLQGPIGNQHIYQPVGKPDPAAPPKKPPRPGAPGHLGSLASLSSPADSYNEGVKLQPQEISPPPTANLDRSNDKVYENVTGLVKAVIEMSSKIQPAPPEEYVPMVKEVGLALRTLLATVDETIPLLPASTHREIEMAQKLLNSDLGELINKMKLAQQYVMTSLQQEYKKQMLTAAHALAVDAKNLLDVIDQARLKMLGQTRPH
Chain of Luciferin 4-monooxygenase (Photinus pyralis) (P08659 whole entry, looked up): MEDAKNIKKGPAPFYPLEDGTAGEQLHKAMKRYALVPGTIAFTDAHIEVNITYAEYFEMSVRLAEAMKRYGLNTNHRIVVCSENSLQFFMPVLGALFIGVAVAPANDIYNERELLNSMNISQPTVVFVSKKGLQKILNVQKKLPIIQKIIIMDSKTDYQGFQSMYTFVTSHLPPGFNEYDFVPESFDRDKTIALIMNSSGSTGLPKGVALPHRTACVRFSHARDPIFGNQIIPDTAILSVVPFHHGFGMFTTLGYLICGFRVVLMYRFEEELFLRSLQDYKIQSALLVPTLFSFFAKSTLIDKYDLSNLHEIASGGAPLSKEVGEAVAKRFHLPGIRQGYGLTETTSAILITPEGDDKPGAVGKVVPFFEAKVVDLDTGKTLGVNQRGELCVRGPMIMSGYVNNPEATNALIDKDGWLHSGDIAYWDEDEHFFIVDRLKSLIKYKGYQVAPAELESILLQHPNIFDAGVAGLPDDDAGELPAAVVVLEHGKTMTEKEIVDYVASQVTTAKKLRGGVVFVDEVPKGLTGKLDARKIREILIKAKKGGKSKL
Chain of Follistatin (Homo sapiens) (P19883 whole entry, looked up): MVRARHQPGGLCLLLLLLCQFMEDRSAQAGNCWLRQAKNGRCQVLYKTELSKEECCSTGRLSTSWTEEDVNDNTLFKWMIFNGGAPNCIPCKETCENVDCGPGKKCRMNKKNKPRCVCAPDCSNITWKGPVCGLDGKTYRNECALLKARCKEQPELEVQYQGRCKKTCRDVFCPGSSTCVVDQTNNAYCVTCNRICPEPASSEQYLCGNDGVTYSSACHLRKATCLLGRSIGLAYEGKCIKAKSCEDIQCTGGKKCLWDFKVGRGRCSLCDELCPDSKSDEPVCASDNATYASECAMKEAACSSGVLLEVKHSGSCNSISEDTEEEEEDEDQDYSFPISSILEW
Chain of Fibroblast growth factor 2 (Homo sapiens) (P09038 whole entry, looked up): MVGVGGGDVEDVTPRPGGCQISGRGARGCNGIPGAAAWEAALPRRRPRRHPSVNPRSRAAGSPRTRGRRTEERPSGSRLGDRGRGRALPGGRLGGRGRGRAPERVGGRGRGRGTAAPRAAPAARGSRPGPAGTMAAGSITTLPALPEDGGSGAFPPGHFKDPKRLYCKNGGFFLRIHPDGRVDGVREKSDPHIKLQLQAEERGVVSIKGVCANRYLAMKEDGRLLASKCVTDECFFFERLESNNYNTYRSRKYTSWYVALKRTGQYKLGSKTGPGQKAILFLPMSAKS
Chain of Concanavalin-A (Canavalia ensiformis) (P02866 whole entry, looked up): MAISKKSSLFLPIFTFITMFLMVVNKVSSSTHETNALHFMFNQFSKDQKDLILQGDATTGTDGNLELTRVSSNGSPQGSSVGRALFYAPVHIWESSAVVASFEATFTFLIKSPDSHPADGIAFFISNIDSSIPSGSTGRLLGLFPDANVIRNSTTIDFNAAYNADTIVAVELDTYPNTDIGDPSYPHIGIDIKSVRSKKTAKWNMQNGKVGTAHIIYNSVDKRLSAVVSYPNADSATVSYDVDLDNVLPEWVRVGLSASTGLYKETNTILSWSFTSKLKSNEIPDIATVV
Chain of Albumin (Bos taurus) (P02769 whole entry, looked up): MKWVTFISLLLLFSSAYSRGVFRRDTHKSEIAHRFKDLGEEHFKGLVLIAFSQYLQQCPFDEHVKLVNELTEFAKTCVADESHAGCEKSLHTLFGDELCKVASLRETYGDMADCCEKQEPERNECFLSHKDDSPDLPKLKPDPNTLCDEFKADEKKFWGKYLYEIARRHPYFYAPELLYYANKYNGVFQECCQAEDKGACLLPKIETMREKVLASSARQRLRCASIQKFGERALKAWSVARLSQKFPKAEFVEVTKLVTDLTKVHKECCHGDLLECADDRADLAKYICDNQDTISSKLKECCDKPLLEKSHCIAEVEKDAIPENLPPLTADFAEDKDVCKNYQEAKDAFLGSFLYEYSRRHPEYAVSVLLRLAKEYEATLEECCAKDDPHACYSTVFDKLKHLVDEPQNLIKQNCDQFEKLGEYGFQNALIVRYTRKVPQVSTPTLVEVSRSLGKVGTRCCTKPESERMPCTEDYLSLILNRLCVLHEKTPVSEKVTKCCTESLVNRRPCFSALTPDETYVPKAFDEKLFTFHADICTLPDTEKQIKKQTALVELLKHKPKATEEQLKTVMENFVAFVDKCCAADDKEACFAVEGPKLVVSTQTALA

On to `C=CCNC(=O)[C@@H]1[C@H]2C(=O)O[C@H](c3ccccc3)[C@H](c3ccccc3)N2[C@H](c2ccccc2OCCO)[C@@]12C(=O)N(C(=O)OCCOC)c1ccc(C#CCC(C(=O)OC)C(=O)OC)cc12`, for which the composite z-score in [1] came out at 0.718; in test [3] it was 1.41; in test [4], 0.526; in [5] it was 0.505; in [6] it was 3.05; in test [7], 1.33. Also, the composite z-score in test [8] worked out at 1.32; in [9], 1.49; in [10], 1.15; in [11], 1.39; in [12], 1.23; in [13], 1.25. Further, the composite z-score in test [14] was determined as 0.896; in test [15], 1.04; in [16], 1.42; in test [18] it was 1.11; in [19], 1.12. Moreover, the composite Z-score in test [2] is 1.26 (inactive). The z-score in test [17] was -0.453; in test [20] it was 0.112 (inactive).

For `COc1ccc([Si](C)(C)[C@@H]2[C@@H](CCO)O[C@]3(C(=O)N(Cc4cccc(N(C=O)c5ccccc5)c4)c4ccccc43)[C@H]2C)cc1`, the composite z-score in test [1] was 0.492; in test [3], -0.0328; in test [4] it was -0.0876; in [5], 0.457; in [6], 0.46; in test [7] it was -0.206. For the same compound, the composite z-score was 1.32 in test [8]; -0.179 in test [9]; 1.1 in test [10]; 1.25 in [11]; 1.04 in [12]; 0.228 in test [13]. In addition, the composite z-score is 0.508 in test [14]; 1.18 in test [15]; 0.598 in test [16]; 0.127 in test [18]; 0.893 in test [19]. The composite Z-score in test [2] was 0.492 (inactive). Further, the z-score in test [17] was -0.0337; in test [20] it was 0.505 (inactive).

For `COC(=O)[C@@]1(Cc2ccc(OC)cc2)[C@H]2c3cc(C(=O)N(C)C)n(Cc4ccc(OC)c(OC)c4)c3C[C@H]2CN1C(=O)c1ccccc1`, the composite z-score in test [1] came out at 0.857; in [3], 0.391; in test [4], 0.218; in test [5], 0.587; in test [6] it was 3.17; in test [7] it was 0.457. Besides, the composite z-score was 1.29 in test [8]; -0.885 in test [9]; 0.96 in test [10]; 1.26 in [11]; 1.25 in [12]; 0.96 in [13]. Besides, the composite z-score was 0.844 in test [14]; 0.745 in [15]; -0.3 in [16]; -0.257 in test [18]; 0.951 in [19]. The composite Z-score in test [2] was -0.327 (inactive). The z-score in test [17] is 0.327; in test [20], 1.72 (inactive).

Take `CCN(CC)c1ccc(N2CC=CC34O[C@@H]5/C=C\CCC(C)OC(=O)C5[C@H]3C(=O)N(CCCCCCO)[C@@H]4C2=O)cc1` (stereo not given in full): the composite z-score was 0.362 in test [1]; -0.204 in test [3]; -0.224 in test [4]; 0.548 in test [5]; -0.039 in test [6]; -0.458 in test [7]. Besides, the composite z-score in [8] was -0.264; in test [9], -0.143; in [10], -0.285; in [11], 0.0517; in [12], -0.089; in [13] it was -0.182. Besides, the composite z-score is -1.59 in test [14]; -0.371 in test [15]; -0.361 in [16]; -0.652 in test [18]; 0.524 in [19]. Further, in [2], the composite Z-score was 0.184 (inactive). The z-score is 0.905 in test [17] and -1.59 (inactive) in test [20].

Turning to `[N-]=[N+]=NCc1ccccc1C[C@]1(C(N)=O)N=C(c2ccc(OCCCO)cc2)O[C@H]1c1ccccc1N=[N+]=[N-]`, the composite z-score was 0.421 in test [1]; 0.327 in [3]; 0.0185 in [4]; 0.513 in test [5]; 1.46 in test [6]; 0.312 in [7]. The composite z-score in test [8] is 1.23; in test [9], -0.652; in test [10], 1.09; in test [11] it was 2.21; in test [12], 1.19; in [13] it was 0.394. In addition, the composite z-score in test [14] is 0.751; in test [15] it was 0.847; in test [16], -0.386; in test [18], 0.0874; in test [19], 1.03. In addition, in test [2], the composite Z-score is -0.338 (inactive). Besides, the z-score in test [17] is -0.542; in test [20], -10.3 (active).

For the origin of these results see PubChem BioAssay.
